Bioassay records deposited in PubChem by several laboratories.
This is a sample that favours compounds with a hit; in the whole collection about 2% have one here.
Kir21 block = Kir2.1 (mouse) channel inhibition; AID 1672; P35561; B-score at 10 µM; HEK293-Kir2.1, FluxOR thallium flux fluorescence; hits give low values; 310,000 tested, 0.85% active;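 active means fluorescence ratio B-score at or below minus 3 SD of library scores, with starting-brightness B-score within 2 SD, cut at about -4.2 in these data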;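 further: channel flux triggered by added potassium and thallium sulfate stimulus; B-score of peak minus minimum fluorescence over baseline after thallium stimulus; more negative B-score means stronger Kir2.1 block with less thallium influx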
Target sequence (P35561 whole entry, looked up): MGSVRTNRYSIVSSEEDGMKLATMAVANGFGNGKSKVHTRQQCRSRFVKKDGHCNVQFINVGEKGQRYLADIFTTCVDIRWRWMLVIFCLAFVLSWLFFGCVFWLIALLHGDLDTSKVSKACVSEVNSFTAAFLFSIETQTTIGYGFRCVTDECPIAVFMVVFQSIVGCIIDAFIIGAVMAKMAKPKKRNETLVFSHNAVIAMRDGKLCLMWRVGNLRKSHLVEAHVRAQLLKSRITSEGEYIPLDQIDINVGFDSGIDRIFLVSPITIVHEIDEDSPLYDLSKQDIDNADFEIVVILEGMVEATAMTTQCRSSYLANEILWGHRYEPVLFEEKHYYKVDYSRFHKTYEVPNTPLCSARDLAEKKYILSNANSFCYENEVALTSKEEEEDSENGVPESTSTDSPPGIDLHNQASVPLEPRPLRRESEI
CHT block = human CHT choline transport inhibition; B-score at 10 µM; CHT-expressing cells, membrane potential dye, choline response; hits give low values; Q9GZV3; 310,000 tested, 0.86% active;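 active means B-score over 3 SD under the library average, and starting fluorescence ratio not unusually high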;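 further: choline stimulus applied at its EC90 after an EC20 pre-addition; B-score computed on integrated fluorescence ratio after choline addition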
CHT allo act = allosteric activators of human choline transporter CHT; Q9GZV3; CHT-expressing cells, membrane potential dye, choline EC20; hits give high values; LV-AA mutant CHT in HEK293 cells; B-score at 10 µM; 310,000 tested, 0.49% active; AID 488977;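 active means initial fluorescence not abnormally high and integrated response B-score, plate-corrected, over 3 SD above library mean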
H9c2 TAG inh = reduces triacylglycerol accumulation in H9c2 cells | Nile Red lipid (TAG) fluorescence; cells loaded with 200 µM oleic acid | inhibition, % at 12.5 µM | 230,000 tested, 0.66% active;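 active means pattern-corrected inhibition of lipid staining of at least 50% with the nuclear-stain viability signal not falling by more than 50%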
CHT activ conf = human CHT activation, confirmatory screen; shares compounds with CHT allo act; CHT-expressing cells, membrane potential dye fluorescence (FDSS); % of choline EC20–EC90 response window; HEK293 expressing CHT LV-AA mutant; choline added at its EC20; activation, % at 10 µM; 2,500 tested, 91% active; AID 504833;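 active means primary screen active, with duplicate mean activation above negative control mean plus 3 SD, cut at about 11% in these data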
HEK293 MP dye = counter-screen for CHT activators: effect in parental HEK293 cells; shares compounds with CHT allo act; AID 623908; ratio readout change at 10 µM, hits read low; 2,500 tested, 62% active; membrane potential dye fluorescence (FDSS); measured after EC20 choline addition;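 active means duplicate-averaged ratio beyond 3 SD from buffer wells, up or down, though filed actives are nearly all decreases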
A number is an active result; 0 = inactive; - = not tested or not shown.

SMILES | Kir21 block | CHT block | CHT allo act | H9c2 TAG inh | CHT activ conf | HEK293 MP dye
CCCCn1c(NC(C)=O)c(C#N)c2nc3ccccc3nc21 | 0 | 0 | 0 | 0 | - | -
CCCC12CN(C(=O)c3ccc([N+](=O)[O-])cc3)CC(C)(CN(C(=O)c3ccc([N+](=O)[O-])cc3)C1)C2=O | 0 | 0 | 0 | 0 | 44.7 | 0
CCOC(=O)/C(=C\c1ccccc1)C(=O)c1cc(C(C)=O)c(Nc2ccccc2)s1 | 0 | 0 | 0 | - | - | -
CCOC(=O)Nc1nc(-c2ccccc2)c(C(=O)c2ccc(Cl)cc2)s1 | 0 | 0 | 0 | 59.2 | 35.0 | 0
Cc1ccc([N+](=O)[O-])cc1-c1ccc(/C=N/NC(=O)CN2CCOCC2)o1 | 0 | 0 | 0 | 0 | 51.0 | -51.3
c1csc(-c2nc3nc4ccccc4nc3n2Cc2ccc3c(c2)OCO3)c1 | - | 0 | 8.7 | 0 | 15 | 0
COc1cccc(C2CNC3(CCCC(C)C3)c3[nH]c4ccccc4c32)c1OC (configuration not stated) | -4.5 | 0 | 0 | - | 17.8 | 0
CN(Cc1cccs1)C(=O)C1CC(=O)N(Cc2ccccc2)C1 (configuration not stated) | 0 | 0 | 0 | 0 | - | -
Cc1cccc(N(C)S(=O)(=O)c2ccc(-c3cc(C)no3)s2)c1 | 0 | 0 | 0 | - | 39.4 | 0
c1ccc2c(N3CCCCC3)nc(N3CCOCC3)nc2c1 | 0 | 0 | 6.73 | 0 | 40.2 | -43.7
O=C(COC(=O)CNC(=O)c1ccc(Cl)cc1Cl)NCC1CCCO1 (configuration not stated) | 0 | 0 | 0 | 0 | - | -
CC(C)(C)n1nnnc1C(c1cccnc1)N1CCN(c2cccc(C(F)(F)F)c2)CC1 (configuration not stated) | 0 | 0 | 7.8 | 0 | 21 | 0
C/C(=N\NC(=O)c1nnn(-c2nonc2N)c1CN1CCC(C)CC1)c1cccc(Br)c1 | 0 | 0 | 0 | - | 15.8 | 0
CCCS(=O)(=O)NC(=O)C1(C)CCCN(C(=O)c2ccccc2OC)C1 (configuration not stated) | - | - | - | 0 | - | -
Cc1nnc(-c2cnn(C)c2N)n1Cc1ccc2c(c1)OCO2 | 0 | 0 | 0 | 0 | - | -
CCOC(=O)c1sc(=S)n(-c2ccccc2)c1N | 0 | 0 | 0 | 0 | - | -
Cc1ccc2c(c1)c1c3n2CCN(CC(O)CNC(C)C)C3CCC1 (configuration not stated) | 0 | 0 | 0 | - | 17.4 | -31
CCOC(=O)CNc1c(-c2ccc(O)cc2)nc2ccccn12 | 0 | 0 | 0 | - | 55.7 | -43.9
CC12CN(C(=O)c3ccc([N+](=O)[O-])cc3)CC(C)(CN(C(=O)c3ccc([N+](=O)[O-])cc3)C1)C2=O | 0 | 0 | 0 | - | - | -
CCC(NC(=O)CCc1c(C)c2cc3c4c(oc3cc2oc1=O)CCCC4)C(=O)O (configuration not stated) | 0 | 0 | 0 | - | - | -
Cc1sc2c3ccsc3ccc2[n+]1C | 0 | 0 | 10.3 | 0 | 66.2 | 0
CCCc1cc(=O)n2[nH]c(NC(=O)c3ccco3)nc2n1 | 0 | 0 | 0 | - | - | -
N#CC(c1ccccc1)N(CCCCl)C(=O)c1ccc(Br)cc1 (configuration not stated) | 0 | 0 | 0 | - | - | -
CCN(Cc1ccccc1)S(=O)(=O)c1ccc2c(c1)NC(=O)CC(=O)N2 | 0 | 0 | 0 | 0 | - | -
CN(C)CCNc1nc2c(c(=O)[nH]c(=O)n2C)n1CC(O)COc1ccc(Cl)cc1Cl (configuration not stated) | 0 | 0 | 8.9 | 0 | 51 | -45
SMILES | Kir21 block | CHT block | CHT allo act | H9c2 TAG inh | CHT activ conf | HEK293 MP dye
COC1=C(Nc2ccc(OC)cc2)C(=O)C(OC)=C(Nc2ccc(OC)cc2)C1=O | - | - | - | 0 | - | -
CCC(C(=O)OCC(=O)C1(O)CCC2C3CCC4=CC(=O)CCC4(C)C3C(O)CC21C)C(C)C (configuration not stated) | - | - | - | 0 | - | -
Cc1nnc(SCCn2c(N3CCCCC3)nc3c2c(=O)n(C)c(=O)n3C)s1 | 0 | 0 | 0 | 0 | - | -
CC(Oc1ccccc1)C(=O)N(CCC1=CCCCC1)c1c(N)n(Cc2ccccc2)c(=O)[nH]c1=O (configuration not stated) | 0 | 0 | 0 | 0 | 10.8 | 0
CCOC(=O)C1(NC(=O)C2(NC(=O)CN3C(=O)c4ccccc4C3=O)CCCC2)CCCC1 | - | - | - | 0 | - | -
COCCNC(=O)c1cc2c(=O)n(C)c3ccccc3c2n1C | 0 | 0 | 0 | 0 | - | -
CCN(CC(=O)Nc1ccccc1C(F)(F)F)C(=O)CCOc1ccc(C)cc1 | 0 | 0 | 0 | 0 | 0 | 0
CCCCN(CCCC)CCNC(=O)CSCc1ccc(C)cc1 | 0 | 0 | 0 | 0 | 35.3 | 0
Cn1c(C(=O)NCCCN2CCc3ccccc3C2)cc2c(=O)n(C)c3ccccc3c21 | 0 | 0 | 0 | 0 | 25.5 | -26.6
COC(=O)c1ccc(CSc2ccc3nnc(-c4ccccn4)n3n2)o1 | 0 | 0 | 0 | 0 | 35.0 | -35.6
O=c1[nH]c2ccc(S(=O)(=O)N3CCN(C4CCCCC4)CC3)cc2[nH]c1=O | 0 | 0 | 0 | - | 46.1 | -42.3
COc1ccccc1N(CC(=O)NCc1ccccc1)S(=O)(=O)c1cccs1 | - | - | - | 0 | - | -
CN1CCN(c2c([N+](=O)[O-])cnc3ccccc23)CC1 | 0 | 0 | 0 | 0 | - | -
CN1C2=NCCN2C(=O)c2ccccc21 | 0 | 0 | 9.37 | - | 28.5 | -51.8
COc1ccc(S(=O)(=O)N2c3ccc(F)cc3CCC2C)cc1 (configuration not stated) | 0 | 0 | 0 | 0 | 43.9 | 0
O=C(NC1CCCCCCC1)c1cc(-c2ccccn2)nc2ccccc12 | 0 | 0 | 6.76 | 0 | 10.3 | 0
COc1ccc(C)cc1NC(=O)CNc1ccccc1CN(C)C1CCCCC1 | 0 | 0 | 6.39 | 0 | 21.7 | 0
CCCCCn1c2c(c(=N)c3ccccc31)CCC2 | 0 | 0 | 6.7 | 0 | 40.7 | -64.7
CCCn1c(-c2cccs2)nc2nc3ccccc3nc21 | 0 | 0 | 0 | - | - | -
O=C(CCCOc1ccccc1)N1CCN(C(=O)c2ccco2)CC1 | 0 | 0 | 0 | - | - | -
COc1cc(/C=N/S(=O)(=O)CCc2ccccc2)cc(OC)c1O | 0 | 0 | 0 | - | - | -
CCOC(=O)c1c(CSc2ccsc2)n(C)c2cc(Br)c(O)c(CN(C)C)c12 | -7.09 | 0 | 6.79 | 0 | 40.3 | 0
OC[C@@H]1CN(CCN2CCOCC2)C[C@H](n2cnc3c(NCc4ccco4)ncnc32)O1 | - | - | - | 0 | - | -
Cc1nn(-c2ccccc2)nc1CNS(C)(=O)=O | 0 | 0 | 0 | 0 | - | -
Cc1cc(=O)oc2cc(OCC(=O)N3CCC(O)CC3)c(Cl)cc12 | 0 | 0 | 0 | - | 25 | -21
SMILES | Kir21 block | CHT block | CHT allo act | H9c2 TAG inh | CHT activ conf | HEK293 MP dye
Cc1c(C)n(C(=O)CSc2ncn[nH]2)c2ccccc12 | 0 | 0 | 0 | - | - | -
O=C(COC(=O)c1ccccc1)NCc1ccco1 | 0 | 0 | 0 | 0 | - | -
N#Cc1nc(Cc2cccc3ccccc23)oc1NCCCn1ccnc1 | 0 | 0 | 0 | 0 | - | -
COCCCNc1ncnc2ccc(C)cc12 | 0 | 0 | 0 | 0 | 18.1 | -34.1
Cc1cc(N2CCC(C)CC2)nc2cccc(O)c12 | 0 | 0 | 6.78 | 0 | 17.8 | -54.1
CC1CCN(Cc2c(C(=O)N/N=C/c3ccc(C(C)(C)C)cc3)nnn2-c2nonc2N)CC1 | 0 | 0 | 7.01 | - | 13.6 | 0
Cc1c(C)n(-c2ccccc2)c2ncnc(NCCN(C)C)c12 | 0 | 0 | 0 | - | 46 | -42
COc1c2occc2c(OC)c2c(=O)cc(C)oc12 | 0 | 0 | 0 | 0 | 34.3 | -38.4
COc1cc(OC)c(OC)cc1/C=N/NC(=O)C[n+]1ccccc1 | 0 | 0 | 0 | 0 | 51.3 | -41.8
